proKLK7 act = proKLK7 zymogen activators, primary screen, biochemical, fluorescence intensity | Kallikrein-7 (Homo sapiens), P49862 | activation, % at 7 µM | purified proKLK7, EDANS-DABCYL substrate fluorescence; 100% is mature enzyme control, 0% vehicle | hit rate 0.9% among 370,000;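 active = activation above the mean of all tested compounds plus 3 SD, computed per campaign excluding outliers beyond control limits, cut at about 13% in these data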
Target sequence (P49862 whole entry, looked up): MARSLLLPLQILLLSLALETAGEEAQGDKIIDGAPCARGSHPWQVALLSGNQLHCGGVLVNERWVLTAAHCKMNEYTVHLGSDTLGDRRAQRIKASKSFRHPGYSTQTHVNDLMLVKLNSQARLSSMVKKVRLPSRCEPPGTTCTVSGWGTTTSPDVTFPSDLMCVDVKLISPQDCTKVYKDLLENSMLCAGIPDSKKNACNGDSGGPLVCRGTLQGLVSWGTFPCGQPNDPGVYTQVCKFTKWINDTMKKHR
MsrA act = bovine MsrA enzyme activators, primary screen, biochemical, absorbance, HTS | Methionine sulfoxide reductase A (Bos taurus) | purified bovine MsrA, absorbance read-out | activation, % at 10.6 µM | hit rate 0.3% among 360,000; in the data active = activation above about 7.5%;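 note: 0% = vehicle and 100% = reference activator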
MsrA inh = bovine MsrA enzyme inhibitors, primary screen, biochemical, absorbance, HTS. Methionine sulfoxide reductase A (Bos taurus). purified bovine MsrA, absorbance read-out. inhibition, % at 15.5 µM. hit rate 0.75% among 360,000. AID 651718, 2012; in the data active = inhibition above about 4.5%;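 note: 0% = vehicle wells with enzyme and 100% = reference inhibitor wells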
SMARCA2 act = SMARCA2 (BRM) function activators, primary screen, cell-based, luminescence, high throughput | MG213 cells, MMTV-luciferase reporter, dexamethasone, overnight | hit rate 1% among 370,000 | activation, % at 9.1 µM; in the data active = activation above about 7.8%;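 note: 0% = vehicle wells and 100% = reference activator wells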
SMARCA2 act conf = SMARCA2 (BRM) function activators, confirmation, cell-based, luminescence, triplicate; shares compounds with SMARCA2 act; MG213 cells, MMTV-luciferase with dexamethasone, overnight; MG213 cells expressing E1A, Rb sequestered; DMSO wells 0%, reference activator 100%; activation, % at 9.1 µM; hit rate 30% among 3,500;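 active = activation above its plate's cutoff, the mean activation of tested wells plus 3 SD, cut at about 7.9% in these data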
GAL4-VP16 Luc = GAL4-VP16 luciferase reporter activation, counter-screen for SMARCA2 (BRM) activator project, cell-based, pG5luc, luminescence, high throughput; shares compounds with SMARCA2 act; HEK293 GAL4-VP16 pG5luc reporter; scaled: DMSO wells 0%, SAHA wells 100%; activation, % at 9.1 µM; hit rate 41% among 3,500;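 active = activation above the solvent-only control well mean plus 3 SD, averaged across control plates, cut at about 5.2% in these data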
Starred values were filed as active, the others as inactive; / = no result given. In the library only some 2.8% were active in any assay of this set; here they are far more common.

SMILES	proKLK7 act	MsrA act	MsrA inh	SMARCA2 act	SMARCA2 act conf	GAL4-VP16 Luc
CCN(C(=O)COC(=O)/C(C#N)=C/c1ccc(N(C)C)cc1)C1CCS(=O)(=O)C1 (stereo not given)	-1	-2	0	8.3*	6	4
COc1ccc(C(CC(=O)Nc2nccs2)n2cccc2)cc1 (stereo not given)	0	-11	1	8.1*	5	10.0*
COC(=O)c1ccc(OCC(=O)c2ccccc2)cc1	0	-4	-1	12*	11*	8.5*
Cc1ccc(F)cc1NC(=O)/C=C/c1ccc(S(=O)(=O)N2CCOCC2)cc1	0	-1	0	-2	/	/
O=C1c2ccccc2NC(c2cc(Cl)cc(Cl)c2O)N1CCc1ccccn1 (stereo not given)	1	/	0	4	/	/
O=C(OCC(=O)C12CC3CC(CC(C3)C1)C2)c1ccc(O)cc1O	0	3	1	1	/	/
CCCCn1nnnc1C(c1cccs1)N1CCN(C/C=C/c2ccccc2)CC1 (stereo not given)	-1	-2	3	-4	/	/
COc1ccccc1Cn1c(-c2ccco2)nc2nc3ccccc3nc21	0	-2	2	8.6*	4	1
COc1ccc2oc(C(=O)OCC(=O)N3CCCCC3C)c(C)c2c1 (stereo not given)	4	-2	1	8.4*	7	2
CCOC(=O)C1=CC[C@@H](c2cccc(Br)c2)N(S(=O)(=O)c2ccc(F)cc2)[C@H]1c1cccc(Cl)c1	0	/	0	-5	/	/
COc1ccc(-c2cc(C(=O)N3CCCCC3)no2)cc1OC	0	-1	1	8.7*	6	5.3*
Cc1ccc([N+](=O)[O-])cc1-c1ccc(/C=C(\C#N)c2[nH]nc(N)c2C#N)o1	-1	-7	1	9.5*	1	12*
CC1CCC(NC(=O)C2CCN(C(=O)Nc3ccccc3)CC2)CC1 (stereo not given)	-1	-1	1	-4	/	/
Cc1ccsc1/C=N/NC(=O)c1ccncc1	0	-3	3	5	/	/
Cc1cccc(NC(=O)CN(C)C(=O)c2ccc3ccccc3n2)c1C	0	-12	1	0	/	/
COc1ccc(C(CC(=O)Nc2nccs2)C(C)C)cc1 (stereo not given)	0	-1	2	-4	/	/
COc1cc(/C=N/NC(=S)NC2CC3CCC2C3)ccc1O (stereo not given)	-8	-3	2	9.4*	7	3
CN(C)CCOc1nc(-c2ccccc2)nc2c1oc1ccccc12	0	2	-1	16*	31*	1
COc1ccccc1NC(CC(=O)c1ccccc1)C(=O)OCC(=O)c1ccc(F)cc1 (stereo not given)	0	-6	1	10.0*	8.6*	15*
O=C(O)c1ccc2nc(-c3ccccc3)c(-c3ccccc3)nc2c1	3	-3	1	10*	4	2
Cc1c[nH]c2cccc(-c3ccc(Cl)cc3Cl)c12	0	/	/	3	/	/
O=c1[nH]c(=S)[nH]cc1Oc1ccc(Br)cc1Br	0	1	1	0	/	/
OC1CCCN(Cc2ccc3ccc4cccc5ccc2c3c45)C1 (stereo not given)	-1	-7	1	11*	25*	1
Cc1cccc(OCCN2C(=O)c3ccccc3C2=O)c1	0	-2	1	9.6*	4	5
Cc1ccc(/C=C2\SC(=O)N(CCC(=O)N3CCN(C)CC3)C2=O)cc1	1	-5	4	8.9*	5	6.6*
CC(=O)OCc1ccccc1Sc1ccccc1C(=O)NCc1ccccc1	-1	-1	-2	10*	1	0
CC(=O)Nc1cccc(OCC(=O)Nc2ccccc2)c1	0	-6	0	4	/	/
Cc1cc(C)nc(SC(C(=O)O)c2ccccc2)n1 (stereo not given)	0	-13	-1	-4	/	/

Screening results as filed in PubChem BioAssay.
